Measurements taken from PubChem BioAssay (Tox21).
Several values for one entry are separate records, joined by “and”; a condition that tells them apart may be missing. Identical values can stand only once. Unmarked numbers belong to inactive results. Records with an inconclusive call do not appear. Entries that show only a call come without a potency. Activity calls are given as the source filed them. Unless noted, calls follow the shape of the dose curve; as a rule, active = well fitted curve in the direction sought with a large enough effect in the repeat runs; inconclusive = weak or mixed curves; inactive = no such curve, though single readings can be large; an effect the other way counts as inactive or inconclusive.

Assays:
[1] = qHTS assay for small molecule agonists of the p53 signaling pathway (AID 651631; calls by dose curve; also: nearly all actives have a fitted effect of over 15% in size; also: potency is read from the fitted curve at half-maximal effect)
Summary of the method: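 Quantitative high-throughput format: 4,000 p53RE-bla HCT-116 cells/well, 5 h pre-incubation, 16 h compound exposure at 37 °C, 2 h room-temperature substrate step, fluorescence intensity measured.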

[2] = qHTS assay for small molecules that induce genotoxicity in human embryonic kidney cells expressing luciferase-tagged ATAD5 (AID 651632); also: nearly all actives have a fitted effect of over 15% in size; also: potency is read from the fitted curve at half-maximal effect
Summary of the method: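 Increased luciferase signal from ATAD5-tagged reporter cells indicates DNA-damage-driven ATAD5 induction. HEK293T cells are treated for 16 hr at 37C before detection with Amplite.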

[3] = qHTS assay for small molecule agonists of the p53 signaling pathway - cell viability (AID 651633; calls by dose curve;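 also: p53RE-bla HCT reporter cells with a stable beta-lactamase p53 reporter; series mostly up to about 83 µM; nearly all actives have a fitted effect of over 30% in size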)
Summary of the method: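 Viability counter-read: CellTiter-Glo luminescence (30 min, room temperature) in the same p53RE-bla plates. These plates had been exposed to compounds for 16 h at 37 C.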

[4] = qHTS assay for small molecules that induce genotoxicity in human embryonic kidney cells expressing luciferase-tagged ATAD5 - cell viability (AID 651634; calls by dose curve; also: nearly all actives have a fitted effect of over 25% in size)
Summary of the method: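 Cytotoxicity counterscreen in HEK293T cells bearing an ATAD5-luciferase reporter: live-cell protease activity measured by CellTiter-Fluor fluorescence after 15.5 hr compound exposure.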

[5] = qHTS assay for small molecule disruptors of the mitochondrial membrane potential - cell viability (AID 720634; calls by dose curve;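 also: human HepG2 liver cancer cells; series mostly up to about 83 µM; nearly all actives have a fitted effect of over 20% in size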)
Summary of the method: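 After overnight attachment at 37 C, HepG2 cells received compound or DMSO vehicle for 1 hr. Viability is then taken from ATP-driven luminescence following a 30 min room-temperature CellTiter-Glo step.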

[6] = qHTS assay for small molecule disruptors of the mitochondrial membrane potential (AID 720635); also: potency is read from the fitted curve at half-maximal effect
Summary of the method: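 Mitochondrial membrane potential tracked with Mito-MPS dye, red aggregates (ex 540/em 590 nm) against green monomers (ex 490/em 535 nm). Compound treatment 1 hr at 37C, dye 30 min in HepG2.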

[7] = qHTS assay to test for compound auto fluorescence at 590 nm (red) in HepG2 cells (AID 720674)
Summary of the method: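 Red autofluorescence (Ex/Em 540/590 nm, Rose Bengal sodium equivalents) was measured in HepG2 cells, 2,000 per well in MEM plus 10% FBS, plated overnight at 37 C. Readings were taken 1 hr after adding 23 nL compound or DMSO, at 37 C and 5% CO2.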

[8] = qHTS assay to test for compound auto fluorescence at 535 nm (green) in HepG2 cells (AID 720675)
[9] = qHTS assay to test for compound auto fluorescence at 460 nm (blue) in HEK293 cells (AID 720678)
Summary of the method: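 Measured: blue fluorescence (Ex 405/Em 460 nm) of compound-treated HEK293 cells, incubated overnight at 37C with 5% CO2 and scaled to triamterene equivalents.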

[10] = qHTS assay to test for compound auto fluorescence at 590 nm (red) in HEK293 cells (AID 720679)
Summary of the method: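 Using HEK293 cells at 2,000 per well, the screen added 23 nL of each compound after cell attachment and incubated overnight (37C, 5% CO2). The plate reader then captured red-label fluorescence, Ex/Em 540/590nm.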

[11] = qHTS assay to test for compound auto fluorescence at 535 nm (green) in HEK293 cells (AID 720680)
[12] = qHTS assay to test for compound auto fluorescence at 460 nm (blue) in HEK293 cell free culture (AID 720681)
Summary of the method: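 Blue fluorescence (Ex 405/Em 460 nm, triamterene-equivalent) was read immediately after pin transfer of compound or DMSO into medium (DMEM, 10% FBS) without cells.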

[13] = qHTS assay to test for compound auto fluorescence at 535 nm (green) in HEK293 cell free culture (AID 720682)
Summary of the method: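 Measurement is a direct plate read of green fluorescence (485 nm in, 535 nm out) after compound addition to serum-supplemented DMEM lacking cells, with fluorescein used to express intensities.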

[14] = qHTS assay to test for compound auto fluorescence at 590 nm (red) in HepG2 cell free culture (AID 720684)
Summary of the method: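 Steps: dispense MEM/10% FBS medium, no cells; pin compound or DMSO vehicle; read red channel, Ex/Em 540/590 nm. Output given as Rose Bengal sodium equivalents.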

[15] = qHTS assay to test for compound auto fluorescence at 460 nm (blue) in HepG2 cell free culture (AID 720685)
Summary of the method: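 Compound (23 nL) or DMSO pinned into cell-free MEM with 10% FBS; blue fluorescence read at 405/460 nm excitation/emission, expressed as auto-fluorescence equivalency to triamterene.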

[16] = qHTS assay to test for compound auto fluorescence at 535 nm (green) in HepG2 cell free culture (AID 720686)
[17] = qHTS assay to test for compound auto fluorescence at 460 nm (blue) in HepG2 cells (AID 720687)
Summary of the method: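 Blue-channel autofluorescence (Ex/Em 405/460 nm, triamterene-equivalent) was measured after 1 hr compound exposure at 37 C, 5% CO2. Cells were HepG2, plated overnight at 37 C in MEM plus 10% FBS.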

[18] = qHTS assay to test for compound auto fluorescence at 590 nm (red) in HEK293 cell free culture (AID 720683)
Summary of the method: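 Red-channel autofluorescence of compounds in culture medium (DMEM, 10% FBS), no cells, measured at 540/590 nm. Rose Bengal sodium is the reference fluorophore for equivalence.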

[19] = target: Glucocorticoid receptor (Homo sapiens) (UniProt P04150); assay: qHTS assay to identify small molecule agonists of the glucocorticoid receptor (GR) signaling pathway (AID 720691; active = well fitted activation curve with a large enough effect in the signal ratio in the repeat runs, not every such curve was filed as active; the % refers to the signal ratio)
Summary of the method: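 Agonist mode in a HeLa line carrying a GRE-controlled beta-lactamase reporter. Compounds act for 18 h at 37 C before a 2 h room-temperature FRET substrate step and fluorescence reading.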

[20] = target: Glucocorticoid receptor (Homo sapiens) (UniProt P04150); assay: qHTS assay to identify small molecule antagonists of the glucocorticoid receptor (GR) signaling pathway (AID 720692; active = well fitted inhibition curve with a large enough effect in the signal ratio in the repeat runs, not every such curve was filed as active; the % refers to the signal ratio)
Summary of the method: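 Cells plated, rested 4 h at 37 C/5% CO2; compounds in DMSO pin-transferred; dexamethasone added to 5 nM final; 18 h at 37 C; B/G FRET substrate added, 2 h room temperature; fluorescence measured.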

Glucocorticoid receptor (Homo sapiens), sequence (P04150 whole entry, looked up): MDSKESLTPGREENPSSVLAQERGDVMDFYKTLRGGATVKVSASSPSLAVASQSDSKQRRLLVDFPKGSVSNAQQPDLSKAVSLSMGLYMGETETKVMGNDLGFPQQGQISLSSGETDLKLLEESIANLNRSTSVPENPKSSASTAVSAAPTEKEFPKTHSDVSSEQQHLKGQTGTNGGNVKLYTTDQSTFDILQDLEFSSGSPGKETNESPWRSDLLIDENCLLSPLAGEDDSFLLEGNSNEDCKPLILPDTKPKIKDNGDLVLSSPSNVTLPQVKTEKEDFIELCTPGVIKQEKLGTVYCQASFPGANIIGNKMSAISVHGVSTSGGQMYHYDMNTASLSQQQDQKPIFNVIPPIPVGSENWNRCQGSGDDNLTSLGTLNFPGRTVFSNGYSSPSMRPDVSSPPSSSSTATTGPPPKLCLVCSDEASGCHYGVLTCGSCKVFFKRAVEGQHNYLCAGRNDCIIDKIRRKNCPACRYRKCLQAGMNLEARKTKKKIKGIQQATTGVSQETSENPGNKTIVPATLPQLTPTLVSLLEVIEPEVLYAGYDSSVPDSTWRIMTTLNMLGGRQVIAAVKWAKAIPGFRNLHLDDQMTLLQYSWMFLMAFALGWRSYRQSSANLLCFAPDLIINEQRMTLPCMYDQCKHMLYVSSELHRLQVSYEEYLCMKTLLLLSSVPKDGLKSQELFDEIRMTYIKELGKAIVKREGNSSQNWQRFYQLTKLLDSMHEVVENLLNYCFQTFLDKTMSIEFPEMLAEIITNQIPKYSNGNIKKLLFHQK

| SMILES | Potency [1] | Potency [2] | Potency [3] | Potency [4] | Potency [5] | Potency [6] | outcome [7] | outcome [8] | Potency [9] | outcome [10] | outcome [11] | Potency [12] | outcome [13] | outcome [14] | outcome [15] | outcome [16] | outcome [17] | outcome [18] | Potency [19] | Potency [20] |
| --- | --- | --- | --- | --- | --- | --- | --- | --- | --- | --- | --- | --- | --- | --- | --- | --- | --- | --- | --- | --- |
| CC1(C)[C@@H]2CC[C@]3(C2)[C@@H]1C(=O)CCC3(C)C | inactive | inactive | inactive | inactive | inactive | inactive | inactive | inactive | inactive | inactive | inactive | inactive | inactive | inactive | inactive | inactive | inactive |  |  |  |
| O=C(O)CCc1nc2ccccc2[nH]1 | inactive | inactive | inactive | inactive | inactive | inactive | inactive | inactive | inactive | inactive | inactive | inactive | inactive | inactive | inactive | inactive |  | inactive |  |  |
| C[C@H]1C[C@H]2[C@@H]3CCC4=CC(=O)C=C[C@]4(C)[C@@]3(F)[C@@H](O)C[C@]2(C)[C@@]1(O)C(=O)COP(=O)(O)O | inactive | inactive | inactive | inactive | inactive | inactive | inactive | inactive | inactive | inactive | inactive | inactive | inactive | inactive | inactive | inactive | inactive | inactive |  |  |
| COc1ccc(/C=C/S(=O)(=O)NC(=O)c2ccc(C)cc2Cl)cc1 | 30.6 µM (active) | 21.7 µM (active) | inactive | inactive | inactive | 61.1 µM (active) | inactive | inactive | inactive | inactive | inactive |  | inactive | inactive | inactive | inactive | inactive | inactive |  |  |
| CCCCCCCCCC(C)C=O (configuration not stated) | inactive | inactive | inactive | inactive | inactive | inactive | inactive | inactive | inactive | inactive | inactive | inactive | inactive | inactive |  | inactive | inactive | inactive | inactive |  |
| CC1(C)CC(=O)CC(C)(C)N1 | inactive | inactive | inactive | inactive | inactive | inactive | inactive | inactive | inactive | inactive | inactive | inactive | inactive | inactive | inactive | inactive | inactive |  | inactive | inactive |
| COc1ccc(C(=O)c2ccc(C)cc2)c(O)c1 | inactive | inactive | inactive | inactive | inactive | 61.8 µM (active) | inactive | inactive |  | inactive | inactive | inactive | inactive | inactive |  | inactive |  | inactive |  |  |
| Nc1nc(Cl)nc2c1ncn2[C@H]1C[C@H](O)[C@@H](CO)O1 | 841 nM (active) and 341 nM (active) | inactive | inactive | inactive | inactive | inactive | inactive | inactive | inactive | inactive | inactive | inactive | inactive | inactive | inactive | inactive | inactive |  | inactive |  |
| CCOc1ccccc1O | inactive | inactive | inactive | inactive | inactive | inactive | inactive | inactive | inactive | inactive | inactive | inactive | inactive | inactive |  | inactive | inactive | inactive |  |  |
| Cc1c(N=C=O)cccc1N=C=O | inactive | inactive | inactive | inactive | inactive | inactive | inactive | inactive | inactive | inactive | inactive |  | inactive | inactive | inactive | inactive | inactive | inactive |  | inactive |
| Nc1ccc(F)cc1F | inactive | inactive | inactive | inactive | inactive | inactive | inactive | inactive | inactive | inactive | inactive |  | inactive | inactive | inactive | inactive | inactive | inactive | inactive | inactive |
| CC(C)Oc1ccccc1O | inactive | inactive | inactive | inactive | inactive | inactive | inactive | inactive | inactive | inactive | inactive |  | inactive | inactive | inactive | inactive | inactive | inactive | inactive | inactive |
| C=CCCC | inactive | inactive | inactive | inactive | inactive | inactive | inactive | inactive |  | inactive | inactive | inactive | inactive | inactive |  | inactive | inactive |  | inactive | inactive |
| CC1=C(C)C(=O)C(C(CCCCCC(=O)O)c2ccccc2)=C(C)C1=O (configuration not stated) | inactive | inactive | inactive | inactive | inactive | inactive | inactive | inactive | inactive | inactive | inactive | inactive | inactive | inactive | inactive | inactive | inactive | inactive |  | inactive |
| O=[N+]([O-])c1ccccc1CCO | inactive | inactive | inactive | inactive | inactive | inactive | inactive | inactive | inactive | inactive | inactive | inactive | inactive | inactive | inactive | inactive | inactive | inactive | inactive |  |
